Measured values from the supplement of paper PMC3342239.
Counter-ions that a name gives are not always drawn.

system: Saccharomyces cerevisiae; experiment: fraction of cells in G1 phase (DNA content, flow cytometry); higher = more cells with unreplicated DNA (G1 delay); details: temperature: 30 C; YPD; JTY2953 pdr5 snq2 (sensitized); drug added to: cultures diluted from stationary phase; 6-7 h
Outline: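 Yeast (S. cerevisiae) in YPD at 30°C was treated with library drugs, and cells were then fixed in ethanol, stained with SYTOX Green and counted by flow cytometry over 10,000 events. Sensitized JTY2953 diluted 1∶200 from an overnight culture got a final 20 µg/ml and was fixed 6–7 h later; other runs dosed dividing JTY2953 (fixed at 6 h) or BY4741 (fixed at 4.33 h). G1 fraction means the Dean-Jett-Fox G1 peak area relative to the G1 and G2/M areas together.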

Going from `COc1ccc(Cl)cc1C(=O)NCCc1ccc(S(=O)(=O)NC(=O)NC2CCCCC2)cc1` [Glyburide] (40.4847 µM) to `Cc1ccc(S(=O)(=O)NC(=O)NN2CC3CCCC3C2)cc1` (stereo not drawn) [Gliclazide] (61.8397 µM), the “fraction of cells in G1 phase” value falls from 0.531 to 0.51.

Going from `CC(C)Nc1cccnc1N1CCN(C(=O)c2cc3cc(NS(C)(=O)=O)ccc3[nH]2)CC1` [Delavirdine mesylate] (43.8048 µM) to `O=C(CCCN1CCN(c2ccccn2)CC1)c1ccc(F)cc1` [Azaperone] (61.0864 µM), the “fraction of cells in G1 phase” value rises from 0.487 to 0.582.

Compared with `CCn1cc(C(=O)O)c(=O)c2cc(F)c(N3CCN(C)CC3)cc21` [Pefloxacine mesylate] (59.9942 µM), `C[C@H]1COc2c(C3(N)CC3)c(F)cc3c(=O)c(C(=O)O)cn1c23` [Pazufloxacin] (62.8324 µM) is higher in “fraction of cells in G1 phase” value: 0.465 for the first, 0.474 for the second.

Compared with `Nc1c(Br)cc(Br)cc1CN[C@H]1CC[C@H](O)CC1` [Ambroxol] (52.8948 µM), `CN(Cc1cc(Br)cc(Br)c1N)C1CCCCC1` [Bromhexine HCl] (53.1721 µM) is lower in “fraction of cells in G1 phase” value: 0.529 for the first, 0.466 for the second.

Compared with `Cn1cnc([N+](=O)[O-])c1Sc1ncnc2[nH]cnc12` [Azathioprine] (72.1241 µM), `CCOC(=O)C1=C(C)NC(C)=C(C(=O)OC)C1c1cccc([N+](=O)[O-])c1` (stereo not drawn) [Nitrendipine] (55.4985 µM) is higher in “fraction of cells in G1 phase” value: 0.465 for the first, 0.472 for the second.

Compared with `C[C@]12C[C@H](O)[C@H]3[C@@H](CCC4=CC(=O)CC[C@@]43C)[C@@H]1CC[C@@H]2C(=O)CO` [Corticosterone] (57.7249 µM), `CC(=O)O[C@]1(C(C)=O)CC[C@H]2[C@@H]3C=C(C)C4=CC(=O)CC[C@]4(C)[C@H]3CC[C@@]21C` [Megestrol acetate] (52.0129 µM) is higher in “fraction of cells in G1 phase” value: 0.512 for the first, 0.575 for the second.

Compared with `CCN(CC)CC(=O)Nc1c(C)cccc1C` [Lidocaine] (73.8552 µM), `CNS(=O)(=O)Cc1ccc2[nH]cc(CCN(C)C)c2c1` [Sumatriptan Succinate] (48.368 µM) is lower in “fraction of cells in G1 phase” value: 0.499 for the first, 0.457 for the second.

Compared with `N=C(N)c1ccc(OCCCCCOc2ccc(C(=N)N)cc2)cc1` [Pentamidine] (58.7494 µM), `CN(CCOc1ccc(NS(C)(=O)=O)cc1)CCc1ccc(NS(C)(=O)=O)cc1` [Dofetilide] (45.2927 µM) is higher in “fraction of cells in G1 phase” value: 0.521 for the first, 0.551 for the second.

Going from `C#C[C@]1(O)CC[C@H]2[C@@H]3CCC4=CC(=O)CC[C@@H]4[C@H]3CC[C@@]21CC` [Levonorgestrel] (64.009 µM) to `Cc1cn([C@H]2C[C@H](N=[N+]=[N-])[C@@H](CO)O2)c(=O)[nH]c1=O` [3'-azido-3'-deoxythymidine] (74.8374 µM), the “fraction of cells in G1 phase” value falls from 0.509 to 0.488.

Compared with `N=c1ccn2c(n1)O[C@H]1[C@H](O)[C@@H](CO)O[C@H]12` [Cyclocytidine HCl] (88.8077 µM), `NC[C@H]1O[C@H](O[C@H]2[C@H](O)[C@@H](O[C@H]3O[C@H](CO)[C@@H](O)[C@H](N)[C@H]3O)[C@H](N)C[C@@H]2N)[C@H](N)C[C@@H]1O` [Tobramycin (free base)] (42.7786 µM) is lower in “fraction of cells in G1 phase” value: 0.484 for the first, 0.469 for the second.

Going from `OCCOCCN1CCN(C2=Nc3ccccc3Sc3ccccc32)CC1` [Quetiapine fumarate] (22.6473 µM) to `CC(=O)SCC(Cc1ccccc1)C(=O)NCC(=O)OCc1ccccc1` (stereo not drawn) [Racecadotril] (51.8826 µM), the “fraction of cells in G1 phase” value rises from 0.499 to 0.509.

Going from `COc1cc([C@@H]2c3cc4c(cc3[C@@H](O[C@@H]3O[C@@H]5CO[C@@H](C)O[C@H]5[C@H](O)[C@H]3O)[C@H]3COC(=O)[C@H]23)OCO4)cc(OC)c1O` [Etoposide] (33.9806 µM) to `COc1ccnc(C[S+]([O-])c2nc3cc(OC(F)F)ccc3[nH]2)c1OC` (stereo not drawn) [Pantoprazole] (52.168 µM), the “fraction of cells in G1 phase” value falls from 0.496 to 0.484.

Going from `CCCN[C@H]1CCc2nc(N)sc2C1` [Pramipexole] (94.6382 µM) to `C[C@@H]1CCC[C@H](C)N1NC(=O)c1ccc(Cl)c(S(N)(=O)=O)c1` [Clopamide] (57.8284 µM), the “fraction of cells in G1 phase” value rises from 0.48 to 0.525.

Compared with `O=C(CCCCCCC(=O)Nc1ccccc1)NO` [Vorinostat] (75.6716 µM), `CC(C(=O)O)c1cccc(C(=O)c2ccccc2)c1` (stereo not drawn) [Ketoprofen+D153] (78.6509 µM) is higher in “fraction of cells in G1 phase” value: 0.482 for the first, 0.495 for the second.

Compared with `CN(C/C=C/C#CC(C)(C)C)Cc1cccc2ccccc12` [Terbinafine HCl] (68.6247 µM), `CC(C)(O)c1ccccc1CC[C@@H](SCC1(CC(=O)O)CC1)c1cccc(/C=C/c2ccc3ccc(Cl)cc3n2)c1` [Montelukast] (34.1181 µM) is higher in “fraction of cells in G1 phase” value: 0.5 for the first, 0.532 for the second.

Compared with `NNC(=O)c1ccncc1` [Isoniazid] (145.834 µM), `N/C(=N\C(=O)c1nc(Cl)c(N)nc1N)NCc1ccccc1` [Benzamil HCl] (56.1482 µM) is lower in “fraction of cells in G1 phase” value: 0.518 for the first, 0.493 for the second.

Compared with `CC(C)C(=O)Nc1ccc([N+](=O)[O-])c(C(F)(F)F)c1` [Flutamide] (72.4068 µM), `CS(=O)(=O)c1ccc([C@H](O)[C@@H](COC(=O)CN)NC(=O)C(Cl)Cl)cc1` [Thiamphenicol glycinate] (48.3934 µM) is lower in “fraction of cells in G1 phase” value: 0.526 for the first, 0.478 for the second.

Compared with `COC(=O)N[C@H](C(=O)N[C@@H](Cc1ccccc1)[C@@H](O)CN(Cc1ccc(-c2ccccn2)cc1)NC(=O)[C@@H](NC(=O)OC)C(C)(C)C)C(C)(C)C` [Atazanavir] (28.3739 µM), `CS(=O)(=O)CCNCc1ccc(-c2ccc3ncnc(Nc4ccc(OCc5cccc(F)c5)c(Cl)c4)c3c2)o1` [Lapatinib] (34.4192 µM) is higher in “fraction of cells in G1 phase” value: 0.525 for the first, 0.565 for the second.

Going from `C[N+]1(C)[C@@H]2CC(OC(=O)C(O)(c3cccs3)c3cccs3)C[C@H]1[C@@H]1O[C@@H]12` (stereo partly drawn) [Tiotropium Br] (42.3349 µM) to `N[C@@H](Cc1cc(I)c(Oc2cc(I)c(O)c(I)c2)c(I)c1)C(=O)O` (25.7441 µM), the “fraction of cells in G1 phase” value rises from 0.481 to 0.486.
